Compound activity deposited in PubChem by Broad Institute.
AF4-AF9 inh – blocks AF4 peptide binding to human AF9; P42568; AlphaScreen, biotin-AF4 peptide binding to FLAG-AF9; inhibition, % at 10 µM; hit rate 0.47% among 350,000; AID 651704;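 active means every replicate reaching a set inhibition limit, whatever the replicate mean, cut at about 25% in these data; inconclusive means mean inhibition reaches that limit but some replicates miss it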
Target sequence (P42568 whole entry, looked up): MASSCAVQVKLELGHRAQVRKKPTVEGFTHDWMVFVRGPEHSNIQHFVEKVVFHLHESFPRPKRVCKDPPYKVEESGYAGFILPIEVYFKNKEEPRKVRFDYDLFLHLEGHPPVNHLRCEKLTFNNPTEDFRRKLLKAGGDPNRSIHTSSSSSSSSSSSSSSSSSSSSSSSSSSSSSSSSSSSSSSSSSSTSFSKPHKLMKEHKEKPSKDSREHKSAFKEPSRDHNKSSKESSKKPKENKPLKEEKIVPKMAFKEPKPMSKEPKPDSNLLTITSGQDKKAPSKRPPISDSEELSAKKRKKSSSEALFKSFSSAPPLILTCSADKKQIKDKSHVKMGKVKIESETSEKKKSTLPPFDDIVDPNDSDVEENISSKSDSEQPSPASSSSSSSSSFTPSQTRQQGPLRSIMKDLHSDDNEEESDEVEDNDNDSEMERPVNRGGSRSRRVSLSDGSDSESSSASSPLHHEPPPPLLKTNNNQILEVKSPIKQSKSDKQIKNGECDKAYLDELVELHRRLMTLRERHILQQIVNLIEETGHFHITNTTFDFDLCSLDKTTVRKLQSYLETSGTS
RAD54 inh – blocks human RAD54 Holliday junction branch migration. AID 602329. hit rate 0.14% among 360,000. inhibition, % at 10.4 µM. Q92698. FAM/BHQ fluorescence;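 active means mean normalized replicate activity at least 40 and at least half of replicates scoring 40 or more; inconclusive means only one of the two criteria met; inactive means mean below 40 and under half of replicates reaching 40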;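 further: inhibitors cause a drop in the FAM fluorescence signal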
DENV2 CPE – inhibitors of DENV2 cytopathic effect. DENV2-infected cells, cytopathic effect rescue, plate reader. CPE inhibition, % at 9.99 µM. hit rate 1.7% among 350,000; in the data active means CPE inhibition above about 20%, passing the limit was not always enough; inconclusive means no clear call, values can overlap the other calls; tested in BHK-21 cells
GSIS activator – primary screen for activators of insulin secretion dependent on glucose, INS-1E cells, GLuc reporter luminescence; INS-1E GLuc reporter insulin secretion, 2-3 h; activation, % at 16.6 µM; hit rate 0.61% among 370,000;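 active means lowest replicate activation of at least 40%, so every replicate reaches that level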
dFosB activator – mouse delta FosB homodimer activation; purified delta FosB, TAMRA-CDK5 oligo fluorescence polarization; percent of positive-control signal above neutral wells; activation, % at 25 µM; hit rate 0.99% among 340,000;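 active means mean activation above about 17%, with every replicate also reaching it, limit read from the data, passing the limit was not always enough; inconclusive means only one of the two conditions met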
RAD52 inh – RAD52 (human) annealing inhibition. recombinant RAD52 DNA annealing, FRET fluorescence. inhibition, % at 18.7 µM. hit rate 0.46% among 360,000;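 active means every replicate showing at least 50% inhibition; inconclusive means mean inhibition at least 50% but not in every replicate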
Large screens that a line does not name were inactive. Hits are enriched below; roughly 3.1% of the tested compounds scored in any of these assays.

COCC#Cc1cnc2c(c1)C(=O)N([C@@H](C)CO)C[C@H](C)[C@@H](CN(C)C(=O)c1cnccn1)O2	none (no result: dFosB activator)
CC(=O)N1CC2(C1)[C@H](c1ccc(-c3cccc(C#N)c3)cc1)[C@H](CO)N2CCC(F)(F)F	none (no result: RAD54 inh, dFosB activator)
CCNC(=S)N1CCC(C(=O)c2ccc(Cl)cc2)CC1	none
COCC(=O)N1[C@H](CO)[C@H]2c3ccccc3N(C(=O)c3cccnc3)C[C@H]21	DENV2 CPE 59 (no result: dFosB activator)
Cc1ccccc1-c1cnc2c(c1)C(=O)N([C@@H](C)CO)C[C@@H](C)[C@@H](CN(C)C(=O)c1ccc(F)cc1)O2	none (no result: dFosB activator)
OC[C@@H]1[C@H](c2ccc(-c3ccc(F)cc3)cc2)[C@@H]2CN(Cc3ccncc3)CCCCN12	DENV2 CPE 38 (no result: dFosB activator)
C[C@@H]1CN([C@H](C)CO)C(=O)c2cccc(N(C)C)c2O[C@@H]1CN(C)Cc1ccc(Oc2ccccc2)cc1	none (no result: dFosB activator)
CCNC(=O)C[C@@H]1CC[C@H]2[C@H](COc3ccc(NC(=O)Nc4ccc(C)cc4)cc3C(=O)N2C)O1	DENV2 CPE inconclusive (no result: dFosB activator)
COc1ccc(CN(C)C[C@@H]2Oc3c(NC(=O)Nc4ccccc4)cccc3C(=O)N([C@@H](C)CO)C[C@@H]2C)cc1	none (no result: dFosB activator)
CCCNC(=O)[C@@H]1[C@@H](CO)[C@@H]2Cn3c(ccc(-c4cccc(F)c4)c3=O)[C@@H]2N1C(C)=O	none (no result: dFosB activator)
Cc1ccc(S(=O)(=O)N(C)C[C@@H]2OCCCC[C@H](C)Oc3ccc(NC(=O)C4CCCCC4)cc3C(=O)N([C@H](C)CO)C[C@@H]2C)cc1	DENV2 CPE 24 (no result: AF4-AF9 inh, dFosB activator, RAD52 inh)
COc1ccc(-c2cc3ccccc3[nH]2)cc1	none
Cc1nn(CCCC(=O)NCc2ccccc2)c(=O)c2nn(-c3ccccc3)c(C)c12	none
O=C(CC1CC1)Nc1ccc2c(c1)[C@H]1C[C@H](CC(=O)NC3CCCCC3)O[C@H](CO)[C@H]1O2	none (no result: dFosB activator)
COc1ccccc1CNC(=O)COC(=O)c1cc(C)nc2ccccc12	GSIS activator 48
O=C(c1ccc(F)cc1)N1[C@@H](CO)[C@@H]2c3ccccc3NC[C@@H]21	none (no result: dFosB activator)
CCC(C)N1CCC2(CC1)N=c1c(c3c4c5c(C)c(O)c3c(O)c1=NC(=O)C(C)=CC=C[C@H](C)[C@H](O)[C@@H](C)[C@@H](O)[C@@H](C)[C@H](OC(C)=O)[C@H](C)[C@@H](OC)C=CO[C@@](C)(O5)C4=O)N2 (stereo partly specified)	AF4-AF9 inh 27 (no result: GSIS activator)
CCC(=O)Oc1ccc(C(CC)C(CC)c2ccc(OC(=O)CC)cc2)cc1 (stereo unspecified)	DENV2 CPE 42.5 (no result: GSIS activator)
CCOC(=O)c1sc(/N=C/N(C)C)nc1C	DENV2 CPE 40
COc1ccc2c(c1)C(=O)O[C@@H](c1ccccc1)C[C@@H](O)C(=O)CC2	DENV2 CPE 33 (no result: RAD54 inh, dFosB activator)
O=C1c2[nH]nc(-c3ccccc3)c2C(c2ccccc2)N1c1ccccc1 (stereo unspecified)	GSIS activator 49 (no result: RAD54 inh, dFosB activator)
CC(=O)Nc1ccccc1-c1nc2ccccc2nc1OCC(=O)c1ccc(Br)cc1	none (no result: AF4-AF9 inh, DENV2 CPE, GSIS activator, RAD52 inh)
Cc1ccc(S(=O)(=O)N(C)C[C@H]2OCCCC[C@H](C)Oc3ccc(NC(=O)Nc4ccc(C(F)(F)F)cc4)cc3C(=O)N([C@@H](C)CO)C[C@@H]2C)cc1	none (no result: dFosB activator)
O=C(OCc1ccccc1)/C(=C/c1ccc(Cl)cc1)NC(=O)c1ccccc1Cl	GSIS activator 70 (no result: AF4-AF9 inh, DENV2 CPE, RAD52 inh)
Cc1nnc2ccc(N3CCN(c4cccc(C(F)(F)F)c4)CC3)nn12	AF4-AF9 inh 51 (no result: GSIS activator)
C=CCC[C@@H](Cc1ccc(F)cc1)C(=O)OC[C@@H]1CCCN1C(=O)[C@H](CC=C)CC(=O)N[C@H](CO)Cc1ccccc1	DENV2 CPE 20
C/C=C/c1ccc([C@H]2[C@@H](CNC(=O)c3ccncc3)N(C(=O)CC)[C@H]2CO)cc1	none (no result: dFosB activator)
COc1ccc(S(=O)(=O)N(C)C[C@@H]2Oc3c(NS(=O)(=O)c4ccc(C)cc4)cccc3C(=O)N([C@H](C)CO)C[C@H]2C)cc1	DENV2 CPE 43.3 (no result: RAD54 inh, dFosB activator)
Oc1ccc(/C=N/Nc2ccnc3cc(Cl)ccc23)c(O)c1	dFosB activator inconclusive
COc1ccc(NC(=O)c2cc3ccccc3cc2O)cc1	DENV2 CPE 46
O=C(Nc1ccc(C(F)(F)F)cc1)N1[C@@H]2CNC[C@H]1C2c1ccc(-c2ccc(F)cc2)cc1 (stereo partly specified)	RAD52 inh 61 (no result: RAD54 inh, dFosB activator)
COc1ccccc1CCn1cnc(-c2ccccc2OC)c1CC(C)C	AF4-AF9 inh inconclusive, GSIS activator 65 (no result: RAD54 inh, dFosB activator)
O=C(Nc1ccccc1F)N1CCCCN2[C@H](CO)[C@@H](c3ccc(C#Cc4ccccc4)cc3)[C@@H]2C1	DENV2 CPE 20.8 (no result: dFosB activator)
COc1ccccc1-c1cnc2c(c1)C(=O)N([C@H](C)CO)C[C@@H](C)[C@H](CN(C)Cc1cncnc1)O2	DENV2 CPE inconclusive (no result: dFosB activator)
COc1ccc(S(=O)(=O)Nc2ccc3c(c2)C(=O)N([C@@H](C)CO)C[C@@H](C)[C@H](CN(C)S(=O)(=O)c2cccs2)OCCCC[C@H](C)O3)cc1	DENV2 CPE 26 (no result: dFosB activator)
COc1nc(Nc2nc3ccccc3c(=O)[nH]2)nc2ccc(C)cc12	none
COc1ccc(CN(C)C[C@H]2Oc3c(NC(=O)c4nc5ccccc5s4)cccc3C(=O)N([C@H](C)CO)C[C@@H]2C)cc1	DENV2 CPE 24 (no result: dFosB activator)
Cc1noc(C)c1NC(=O)N[C@@H]1CC[C@@H](CCNC(=O)C2CCCC2)O[C@@H]1CO	none (no result: dFosB activator)
NC(=O)C(CCC(=O)c1ccc(Br)cc1)S(=O)(=O)c1ccccc1 (stereo unspecified)	DENV2 CPE 31 (no result: RAD54 inh)
COc1ccc(NC(=O)Nc2ccc3c(c2)CC(=O)N([C@H](C)CO)C[C@H](C)[C@@H](CN(C)S(=O)(=O)c2ccc(OC)cc2)O3)cc1	DENV2 CPE 70 (no result: dFosB activator)
COc1cc2ccccc2cc1C(=O)Nc1ccc2oc(=O)ccc2c1	GSIS activator 156
CCC(=O)N1C[C@H](C)[C@H](OC)CN(C)C(=O)c2cc(NC(=O)c3ccc(F)cc3)ccc2OC[C@H]1C	DENV2 CPE inconclusive (no result: dFosB activator)
C[C@H]1CN([C@@H](C)CO)C(=O)c2cc(C3=CCCCC3)cnc2O[C@@H]1CN(C)C(=O)Nc1cccc(F)c1	none (no result: dFosB activator)
COc1ccc2c(c1)OC[C@H]1[C@H]2N2C(=O)c3cc(Cl)ccc3NC(=O)[C@@]2(C)[C@H]1c1ccccc1	none (no result: AF4-AF9 inh, DENV2 CPE, GSIS activator, RAD52 inh)
Cc1ccc(S(=O)(=O)N(C)C[C@@H]2Oc3cc(C4=CCCC4)ccc3S(=O)(=O)N([C@H](C)CO)C[C@H]2C)cc1	DENV2 CPE 79 (no result: dFosB activator)
CSc1ccccc1OCc1cc(C(=O)N2CCc3[nH]cnc3C2c2ccccn2)no1 (stereo unspecified)	DENV2 CPE 50
COc1cccc(-c2ocnc2C(=O)Nc2ccc(N3CCOCC3)cc2N2CCOCC2)c1	AF4-AF9 inh 35.3
c1ccc(-c2ccc(C3[C@H]4CNC[C@@H]3N4Cc3cccc(-c4ccncc4)c3)cc2)cc1 (stereo partly specified)	RAD52 inh 59.2 (no result: RAD54 inh, dFosB activator)
CCC(=O)N1C[C@H](C)[C@@H](OC)CN(C)C(=O)c2ccc(NC(=O)c3ccccc3)cc2OC[C@@H]1C	none (no result: dFosB activator)
Cc1ccc(-c2csc3ncnc(SCC(N)=O)c23)cc1	GSIS activator 45 (no result: RAD54 inh)
